Efflux pump inh: inhibitors of Candida antifungal efflux pumps expressed in yeast. S. cerevisiae Candida pump triplex, Nile Red efflux. inhibition, % at 10 µM. 0.44% of 330,000 active. AID 485275;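 active = plate passing quality check with inhibition over a set limit, or well fluorescence over plate mean plus 4 SD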;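 note: Nile Red retained in pooled yeast measured as flow cytometry median fluorescence; higher means more Nile Red kept so more efflux inhibition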
eIF4H inh: inhibitors of RNA binding by human eIF4H; AID 2012; inhibition, % at 35 µM; Q15056; 0.94% of 290,000 active; eIF4H fluorescence polarization binding assay;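 note: calls also rest on retests at 20 µM and on dose response follow-up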
PABP FP inh: blocks human PABP binding to poly(A) RNA. P11940. fluorescence polarization. inhibition, % at 35 µM. 1% of 290,000 active. AID 2014;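 note: calls also rest on retests at 20 µM and on dose response follow-up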
SUMO HTRF inh: inhibitors of human SUMOylation (UBC9); HTRF SUMOylation assay, SAE1/SAE2 + UBC9, in vitro; inhibition, % at 35 µM; 0.36% of 290,000 active; in the data active = inhibition above about 50%, passing the limit was not always enough; inconclusive = no clear call, values can overlap the other calls
Target sequence (P63279 whole entry, looked up): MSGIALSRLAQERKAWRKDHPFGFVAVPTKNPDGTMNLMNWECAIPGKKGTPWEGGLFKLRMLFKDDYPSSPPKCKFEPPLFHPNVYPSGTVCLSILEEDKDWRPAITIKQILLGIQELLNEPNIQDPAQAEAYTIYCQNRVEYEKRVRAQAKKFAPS
ALR inh: human ALR oxidase inhibition via reduced H2O2; P55789; purified ALR, DTT oxidation, H2O2 HRP-luminol luminescence; inhibition, % (no concentration beside the values); 3.8% of 290,000 active; AID 485317;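 active = mean replicate inhibition above about 79%, with every replicate also reaching it, limit read from the data; inconclusive = only one of the two criteria met; inactive = mean below limit and not every replicate reaching it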
Target sequence (P55789 whole entry, looked up): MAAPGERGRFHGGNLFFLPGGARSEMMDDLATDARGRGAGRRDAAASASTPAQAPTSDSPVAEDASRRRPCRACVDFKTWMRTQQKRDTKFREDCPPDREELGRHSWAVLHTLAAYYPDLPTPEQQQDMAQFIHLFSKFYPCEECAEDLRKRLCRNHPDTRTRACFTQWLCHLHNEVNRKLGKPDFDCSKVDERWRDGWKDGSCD
MLLE-PAM2 inh: blocks PAM2 peptide binding to the PABP1 MLLE domain; P11940; GST-MLLE / FITC-PAM2 fluorescence polarization; inhibition, % at 20 µM; 0.36% of 360,000 active; in the data active = inhibition above about 35%, passing the limit was not always enough
Of the large screens only hits and unclear results are named; the others gave an inactive call. Hits are enriched below; roughly 4.7% of the tested compounds scored in any of these assays. Unless noted, the rule behind the calls is not given here.

CCN(CC)S(=O)(=O)c1cccc(C(=O)N/N=C2\CCCC(=O)C2)c1	PABP FP inh 25
COc1ccc(Cn2nnnc2C(c2cccnc2)N2CCN(c3ccc(O)cc3)CC2)cc1 (configuration not stated)	ALR inh 98
Fc1cccc(Nc2nc3ccccc3n3nnnc23)c1	none
CN1CC=C2C(C#N)=C(N)C(C#N)(C#N)[C@H](c3cccc(Cl)c3)C2C1 (some centres not stated)	eIF4H inh inconclusive, PABP FP inh inconclusive
CC1(C(=O)NS(=O)(=O)c2ccc(Cl)cc2)CCN1C(=O)CCc1ccccc1 (configuration not stated)	none (no result: Efflux pump inh, eIF4H inh, PABP FP inh, SUMO HTRF inh, ALR inh)
CN(C)S(=O)(=O)c1cc(NC(=O)CN2CCN(c3ccccc3O)CC2)ccc1Cl	ALR inh 98.2
Cc1ccc(NC(=O)CSc2nnc3n2CCCCC3)cc1	none (no result: ALR inh)
O=C(CCN=C1NS(=O)(=O)c2ccccc21)OCc1cccc(Cl)c1	none (no result: eIF4H inh, PABP FP inh, SUMO HTRF inh)
CCN(CC)c1ccc(/C=N/NC(=O)CNC(=O)C2COc3ccccc3O2)c(O)c1 (configuration not stated)	SUMO HTRF inh 51
O=C(COC(=O)/C=C/c1cnc2ccccc2n1)NCC(F)(F)F	ALR inh 91
O=C(O)C1=NN(c2cc(Cl)c(S(=O)(=O)O)cc2Cl)C(=O)C1	none (no result: Efflux pump inh, eIF4H inh, PABP FP inh, SUMO HTRF inh, ALR inh)
COc1ccccc1CNC(=O)CN1C(=O)NC(c2ccccc2)(c2ccccc2)C1=O	none (no result: eIF4H inh, PABP FP inh, SUMO HTRF inh)
CCN(CC(=O)NCc1ccc(F)cc1)C(=O)/C=C/c1ccc(S(=O)(=O)N(CC)CC)cc1	none (no result: ALR inh)
CCOC(=O)C1=C(COC(=O)C2CC(=O)N(c3ccc(C)cc3)C2)NC(=O)NC1C (configuration not stated)	none (no result: eIF4H inh, PABP FP inh, SUMO HTRF inh)
COc1cc(-c2nc3cnccn3c2Nc2ccc(C(C)C)cc2)ccc1O	none
Cc1cc(=O)[nH]c2ccc(S(=O)(=O)Nc3ccccc3)cc12	none
CCOc1ccccc1/C=N/NC(=O)C[n+]1ccccc1	none (no result: eIF4H inh, PABP FP inh, SUMO HTRF inh)
CC(C)OC(=O)CC(=O)CSc1nc(-c2ccc(F)cc2)cc(-c2ccccc2)c1C#N	eIF4H inh 88, PABP FP inh 19
Cc1cccc2sc(NNC(=O)C3=COCCO3)nc12	none
CCN(CC)c1ccc(NS(=O)(=O)c2ccc3c(c2)oc(=O)n3C)c(C)c1	ALR inh 99
N#CCC(=O)Nc1ccc(C(=O)OCC(=O)N2CCCC2=O)cc1	ALR inh 99 (no result: eIF4H inh, PABP FP inh, SUMO HTRF inh)
O=C1C(c2ccccc2)C2C=CC(C2)N1O (configuration not stated)	none (no result: Efflux pump inh, eIF4H inh, PABP FP inh, SUMO HTRF inh, ALR inh)
C=C1C(O)[C@@H]2O[C@]3(CC[C@H](/C=C/C(C)[C@@H]4CC(C)=CC5(O[C@H](C[C@@](C)(O)CO)CCC5O)O4)O3)CC[C@H]2O[C@@H]1C(O)CC(C)[C@H]1OC2(CCCCO2)CCC1C (some centres not stated)	none (no result: eIF4H inh, PABP FP inh, SUMO HTRF inh, MLLE-PAM2 inh)
Cn1cnnc1SCC(=O)NC1CC1	none (no result: eIF4H inh, PABP FP inh, SUMO HTRF inh)
NC(=S)Nc1ccc(Oc2ccc(NC(N)=S)cc2)cc1	ALR inh 98.8
COc1c(O)cc2oc(-c3ccc(O)cc3)cc(=O)c2c1O	ALR inh 93.9
Nc1c(-c2ccccc2)cnn1-c1cccc([N+](=O)[O-])c1	ALR inh 88
CC1=C(C(=O)N2CCN(c3cc(C)ccc3C)CC2)C2(CCCCC2)OC1=O	ALR inh 87
CCOC(=O)CSC1=NC(=O)/C(=C\c2ccc(OC(C)=O)cc2)S1	ALR inh 100
Nc1nc(N2CCN(c3ccc(Cl)cc3)CC2)n[nH]1	ALR inh 98
COc1ccc(NC(=O)c2cccc(S(=O)(=O)NCc3ccccc3)c2)cc1S(N)(=O)=O	none (no result: eIF4H inh, PABP FP inh, SUMO HTRF inh)
Cc1ccc(C=C2C(Cl)=C(Cl)C(Cl)=C2Cl)cc1	eIF4H inh 102, PABP FP inh 84 (no result: MLLE-PAM2 inh)
COc1ccc(NC2CCCN(C(=O)c3cccs3)C2)cc1 (configuration not stated)	ALR inh 98.6
CC1(C)Cc2c(c(=S)nc(-c3ccccc3)n2CCN2CCOCC2)CO1	ALR inh 97
Cc1cc(C(=O)CSc2nnc(N)s2)c(C)n1C1CC1	ALR inh 97.8 (no result: eIF4H inh, PABP FP inh, SUMO HTRF inh)
O=C(NCCO)Nc1ccc2nc(-c3ccco3)c(-c3ccco3)nc2c1	eIF4H inh inconclusive, PABP FP inh inconclusive, SUMO HTRF inh 98 (no result: MLLE-PAM2 inh)
S=c1[nH]nc(COc2ccccc2)n1/N=C/c1ccccn1	none
CC(=O)c1cccc(NC(=O)CSc2ccc(-c3ccco3)nn2)c1	none
CC(CCc1ccccc1)NC(=O)CN1CCN(c2ccccc2)CC1 (configuration not stated)	ALR inh 99
COc1ccc([C@H]2CC(=O)C=C(c3cc(OC)ccc3OC)C2)cc1	none (no result: eIF4H inh, PABP FP inh, SUMO HTRF inh)
CC1(C(=O)Nc2cccnc2)Cc2c(-c3ccc4c(c3)OCO4)ccnc2O1 (configuration not stated)	none (no result: Efflux pump inh, eIF4H inh, PABP FP inh, SUMO HTRF inh, ALR inh)
CCOc1ccc(-n2c(SCC(=O)Nc3ccc(CC)cc3)nc3n[nH]c(C)c3c2=N)cc1	SUMO HTRF inh 56
Nn1c(SCc2cccc3ccccc23)nnc1-c1ccco1	ALR inh 99
CCOc1ccc(NC(=O)c2cc3ccccc3cc2O)cc1	eIF4H inh 98, PABP FP inh 73 (no result: ALR inh)
CS(=O)(=O)N1N=C(c2cccs2)CC1c1ccccc1 (configuration not stated)	none
S=C(Nc1ccc(Br)cc1Cl)Nn1cnnc1	MLLE-PAM2 inh 37
CN(C)c1ccc(N=c2sc3ccccc3n2C)cc1	ALR inh 98.8
Cc1nc(C)c(-c2csc(Nc3ccc(N)cc3)n2)s1	none
CCNC(=O)N1CCCC(C(=O)c2ccc(OC)c(OC)c2)C1 (configuration not stated)	none
CCC(c1nnnn1C1CCCC1)N1CCN(c2cccc(OC)c2)CC1 (configuration not stated)	ALR inh 98
COc1ccccc1CNC(=O)COc1ccccc1C	none
Nc1ccccc1Nc1ccccc1	ALR inh inconclusive
Cc1cccc(C)c1N=Nc1c(C)cc(O)cc1C	ALR inh 92
COc1cc(SC)ccc1C(=O)N1CCN(c2ccccc2F)CC1	none
Oc1c(Cl)cc(Cl)cc1C=Nc1ccc(N2CCOCC2)cc1	none
COc1ccccc1N(C)C(=O)c1cc(S(=O)(=O)N2CCCC2)cn1C	none
Cc1ccccc1NCCC(=O)Nc1ccc(F)cc1	ALR inh 99
O=C(NCCc1ccc(F)cc1)C(=O)NCC1CCCN1S(=O)(=O)c1cccs1 (configuration not stated)	none (no result: eIF4H inh, PABP FP inh, SUMO HTRF inh)
CC1(C)CC(=O)C(C(C2=C(O)CC(C)(C)CC2=O)c2ccc([N+](=O)[O-])cc2)C(=O)C1 (configuration not stated)	none
C=Cc1ccc(Cn2c(C)c(C(=O)NCc3ccc4c(c3)OCCO4)sc2=O)cc1	none (no result: Efflux pump inh, eIF4H inh, PABP FP inh, SUMO HTRF inh, ALR inh)
CSCCC(NC(=O)COc1ccccc1)C(=O)N1CCCCCC1 (configuration not stated)	none (no result: eIF4H inh, PABP FP inh, SUMO HTRF inh, ALR inh)
Cc1ccc(C(=O)O)cc1N1C(=O)c2cccc3c([N+](=O)[O-])ccc(c23)C1=O	eIF4H inh 101, PABP FP inh 77
